Compound activity (PubChem BioAssay)
In the library only some 0.56% were active in any assay of this set; here they are far more common.
Bim-Bcl-XL: human Bim-Bcl-XL interaction inhibition; Q07817; Bim peptide-Bcl-XL binding, bead flow cytometry, fluorescence; inhibition, % at 10 µM; 0.04% of 190,000 active; AID 1007
Bim-Bcl-B: human Bim-Bcl-B interaction inhibition | bead-based flow cytometry, Bim peptide-Bcl-B binding | inhibition, % at 10 µM | AID 951 | 0.073% of 190,000 active | Q9HD36;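 note: 0% = tracer peptide without compound and 100% = reference inhibitor peptide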
Target sequence (Q9HD36 whole entry, looked up): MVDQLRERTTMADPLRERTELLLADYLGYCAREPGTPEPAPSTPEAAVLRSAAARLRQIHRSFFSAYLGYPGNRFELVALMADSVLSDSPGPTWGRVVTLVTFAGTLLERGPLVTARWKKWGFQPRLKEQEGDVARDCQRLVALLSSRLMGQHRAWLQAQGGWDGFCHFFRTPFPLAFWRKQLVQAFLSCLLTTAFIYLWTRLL
Arbovirus anti: antivirals against arbovirus infection. arbovirus infection cell-based antiviral screen. 0.37% of 200,000 active. inhibition, % at 10 µM; in the data active = inhibition above about 30%
Bcl-W Bim block: inhibitors of Bim-Bcl-W interaction, human; Q92843; inhibition, % at 10 µM; bead-based flow cytometry, Bim peptide-Bcl-W binding; 0.02% of 190,000 active; AID 952;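 note: 0% = bound tracer without compound and 100% = peptide blocker; higher means less fluorescent Bim peptide bound to Bcl-W beads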
Target sequence (Q92843 whole entry, looked up): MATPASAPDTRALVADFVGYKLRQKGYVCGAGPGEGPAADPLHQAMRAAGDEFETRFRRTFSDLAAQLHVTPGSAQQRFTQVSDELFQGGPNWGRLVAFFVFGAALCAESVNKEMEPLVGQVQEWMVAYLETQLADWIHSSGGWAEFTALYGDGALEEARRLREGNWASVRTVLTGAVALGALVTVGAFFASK
Bim-Bfl-1: disrupts Bim binding to human Bfl-1; Q16548; Bead-based flow cytometry, Bim-Bfl-1 binding inhibition; inhibition, % at 10 µM; 0.12% of 190,000 active; AID 1008;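 note: 0% = wells without compound plus tracer and 100% = blocker peptide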
Target sequence (Q16548 whole entry, looked up): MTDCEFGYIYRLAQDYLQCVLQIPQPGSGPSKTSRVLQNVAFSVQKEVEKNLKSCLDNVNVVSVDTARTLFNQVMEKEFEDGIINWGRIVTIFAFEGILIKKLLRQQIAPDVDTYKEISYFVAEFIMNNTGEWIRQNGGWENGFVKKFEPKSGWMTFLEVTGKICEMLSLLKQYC
Bcl-2 Bim block: disrupts Bim peptide binding to human Bcl-2 | P10415 | Bead-based flow cytometry, Bim peptide-Bcl-2 binding | inhibition, % at 10 µM | 0.06% of 190,000 active; in the data active = inhibition above about 40%;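 note: 0% = no compound wells with probe peptide and 100% = reference peptide inhibitor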
Starred values were filed as active, the others as inactive. Cut-off read from the data, not from the text of the source, unless noted: active = inhibition above about 40%.

CCOC(=O)C1CCCN(Cc2ccccc2C)C1 (configuration not stated) was read as Bim-Bcl-XL 0.0, Bim-Bcl-B -2.0, Arbovirus anti 1.8, Bcl-W Bim block -2.0, Bim-Bfl-1 -7.0 and Bcl-2 Bim block -2.0.
Screening CCOc1ccc(S(=O)(=O)N2CCN(c3ccccc3)CC2)c2cccnc12 returned Bim-Bcl-XL -1.0, Bim-Bcl-B 0.0, Arbovirus anti 18.2, Bcl-W Bim block -1.0, Bim-Bfl-1 0.0 and Bcl-2 Bim block 2.0.
`COc1ccccc1OCc1ccc(C(=O)Nc2ccccc2F)cc1` gave Bim-Bcl-XL 2.0, Bim-Bcl-B 63.0*, Arbovirus anti 0.1, Bcl-W Bim block 1.0, Bim-Bfl-1 9.0 and Bcl-2 Bim block 47.0*.
COc1cc(CNc2ccc(N3CCCC3)cc2)ccc1OCc1ccccc1 was read as Bim-Bcl-XL 3.0, Bim-Bcl-B 0.0, Arbovirus anti -11.1, Bcl-W Bim block 32.0, Bim-Bfl-1 47.0* and Bcl-2 Bim block 24.0.
For O=C1c2ccccc2-c2onc3ccc(NCCCn4ccnc4)c1c23 the results were Bim-Bcl-XL 100.0*, Bim-Bcl-B 92.0*, Arbovirus anti -25.9, Bcl-W Bim block 94.0*, Bim-Bfl-1 79.0* and Bcl-2 Bim block 88.0*.
For Cc1ccccc1N=CC=C1OC(C)(C)C(C)(C)O1 the results were Bim-Bcl-XL -10.0, Bim-Bcl-B -16.0, Arbovirus anti -7.5, Bcl-W Bim block -9.0, Bim-Bfl-1 -13.0 and Bcl-2 Bim block -11.0.
`O=c1cnn([C@@H]2O[C@H](CO)[C@@H](O)[C@H]2O)c(=O)[nH]1` gave Bim-Bcl-XL 0.0, Bim-Bcl-B -3.0, Arbovirus anti 78.3*, Bcl-W Bim block -2.0, Bim-Bfl-1 -2.0 and Bcl-2 Bim block 2.0.
For COc1ccc(/C=N/N=C2/NC(=O)C(CC(=O)O)S2)cc1OS(=O)(=O)c1ccccc1 (configuration not stated) the results were Bim-Bcl-XL -3.0, Bim-Bcl-B -2.0, Arbovirus anti -1.1, Bcl-W Bim block 0.0, Bim-Bfl-1 -1.0 and Bcl-2 Bim block -1.0.
`COc1cc(/C=C2\SC(=Nc3ccccc3)N(CCc3c[nH]c4ccccc34)C2=O)ccc1OC(C)C(=O)O` (configuration not stated) gave Bim-Bcl-XL -1.0, Bim-Bcl-B -5.0, Arbovirus anti -13.2, Bcl-W Bim block 0.0, Bim-Bfl-1 -12.0 and Bcl-2 Bim block -3.0.
`COc1ccc(S(=O)(=O)N2CCCC2C(=O)n2nc(C)cc2C)cc1` (configuration not stated) gave Bim-Bcl-XL 4.0, Bim-Bcl-B 0.0, Arbovirus anti -8.7, Bcl-W Bim block -3.0, Bim-Bfl-1 -1.0 and Bcl-2 Bim block 0.0.
`CC1Cc2ccccc2N1C(=O)CSc1ccccc1` (configuration not stated) gave Bim-Bcl-XL -2.0, Bim-Bcl-B 0.0, Arbovirus anti 30.5*, Bcl-W Bim block 0.0, Bim-Bfl-1 0.0 and Bcl-2 Bim block 1.0.
For CCC(C)(C)NC(=O)Cc1ccc(Cl)cc1 the results were Bim-Bcl-XL -5.0, Bim-Bcl-B -7.0, Arbovirus anti 6.6, Bcl-W Bim block -4.0, Bim-Bfl-1 -7.0 and Bcl-2 Bim block -5.0.
CCOC(=O)c1c(-c2ccc(C)o2)csc1NC(=S)NC(=O)c1ccccc1Br was read as Bim-Bcl-XL -2.0, Bim-Bcl-B -9.0, Arbovirus anti 46.7*, Bcl-W Bim block 0.0, Bim-Bfl-1 -4.0 and Bcl-2 Bim block -14.0.
Screening COc1ccc(-c2nnc(SCC(=O)N(C)C3CCS(=O)(=O)C3)n2N)cc1OC (configuration not stated) returned Bim-Bcl-XL -4.0, Bim-Bcl-B -8.0, Arbovirus anti 7.8, Bcl-W Bim block -2.0, Bim-Bfl-1 0.0 and Bcl-2 Bim block 0.0.
`CCCCn1c(SCC(=O)N2CCN(c3ccccc3)CC2)nc2ccsc2c1=O` gave Bim-Bcl-XL -12.0, Bim-Bcl-B -9.0, Arbovirus anti 34.4*, Bcl-W Bim block -3.0, Bim-Bfl-1 -19.0 and Bcl-2 Bim block -12.0.
`O=C(O)c1cccc(NC(=S)NC(=O)c2ccc(-c3ccc(Cl)cc3)o2)c1` gave Bim-Bcl-XL -4.0, Bim-Bcl-B 0.0, Arbovirus anti 35.4*, Bcl-W Bim block -3.0, Bim-Bfl-1 3.0 and Bcl-2 Bim block 0.0.
`CCOC(=O)c1c(-c2ccc(C)o2)csc1NC(=S)NC(=O)c1cccs1` gave Bim-Bcl-XL -4.0, Bim-Bcl-B -2.0, Arbovirus anti 7.8, Bcl-W Bim block 1.0, Bim-Bfl-1 8.0 and Bcl-2 Bim block 0.0.
Cc1ccc(Nc2nc(N)c([N+](=O)[O-])c(N3CCOCC3)n2)cc1C was read as Bim-Bcl-XL -8.0, Bim-Bcl-B -8.0, Arbovirus anti 51.2*, Bcl-W Bim block -4.0, Bim-Bfl-1 -11.0 and Bcl-2 Bim block -5.0.
O=C(CCCn1cnc([N+](=O)[O-])n1)Nc1cccc2ccccc12 was read as Bim-Bcl-XL -20.0, Bim-Bcl-B -8.0, Arbovirus anti 12.5, Bcl-W Bim block -14.0, Bim-Bfl-1 3.0 and Bcl-2 Bim block 0.0.
For CC(C)C(=O)Nc1nnc(SCC(=O)N2c3ccccc3CC2C)s1 (configuration not stated) the results were Bim-Bcl-XL 0.0, Bim-Bcl-B -3.0, Arbovirus anti 39.3*, Bcl-W Bim block -1.0, Bim-Bfl-1 -1.0 and Bcl-2 Bim block -1.0.
Screening CCc1nnc(NC(=O)c2cc3ccccc3oc2=O)s1 returned Bim-Bcl-XL -2.0, Bim-Bcl-B -4.0, Arbovirus anti 64.5*, Bcl-W Bim block -1.0, Bim-Bfl-1 -2.0 and Bcl-2 Bim block -1.0.
`Cc1ccc(-c2cc(-c3ccccc3)no2)c(O)c1` gave Bim-Bcl-XL -3.0, Bim-Bcl-B -4.0, Arbovirus anti 35.8*, Bcl-W Bim block -4.0, Bim-Bfl-1 -5.0 and Bcl-2 Bim block -3.0.
`CN(C)S(=O)(=O)c1ccc(N=Cc2c(C(F)(F)F)[nH]n(C)c2=O)cc1` gave Bim-Bcl-XL -3.0, Bim-Bcl-B -4.0, Arbovirus anti 4.3, Bcl-W Bim block -1.0, Bim-Bfl-1 -5.0 and Bcl-2 Bim block -5.0.
For CCn1c(SCC(=O)N/N=C/c2ccc(C)s2)nc2ccccc21 the results were Bim-Bcl-XL -2.0, Bim-Bcl-B -11.0, Arbovirus anti -13.4, Bcl-W Bim block -3.0, Bim-Bfl-1 -12.0 and Bcl-2 Bim block -8.0.
`Nc1nc2ccccc2n1/N=C/c1ccc(-c2ccccc2)o1` gave Bim-Bcl-XL -20.0, Bim-Bcl-B -10.0, Arbovirus anti 39.1*, Bcl-W Bim block -5.0, Bim-Bfl-1 -11.0 and Bcl-2 Bim block -6.0.
Cc1ccc(C(NC(=O)NC(C)c2ccccc2)C(Cl)(Cl)Cl)cc1F (configuration not stated) was read as Bim-Bcl-XL 0.0, Bim-Bcl-B -4.0, Arbovirus anti -12.5, Bcl-W Bim block -4.0, Bim-Bfl-1 -3.0 and Bcl-2 Bim block -2.0.
Cc1nnc(NCc2n[nH]c(=O)c3ccccc23)c2ccccc12 was read as Bim-Bcl-XL 0.0, Bim-Bcl-B 57.0*, Arbovirus anti -7.5, Bcl-W Bim block 4.0, Bim-Bfl-1 5.0 and Bcl-2 Bim block 0.0.
Screening Cc1nc(NCCCn2ccnc2)c2ccccc2n1 returned Bim-Bcl-XL 0.0, Bim-Bcl-B -1.0, Arbovirus anti -3.2, Bcl-W Bim block 1.0, Bim-Bfl-1 0.0 and Bcl-2 Bim block -3.0.
